About 83,000 compounds went through this panel and 20% of them were active in at least one assay; those are over-represented in the sample as a whole.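 A percent growth of 40 corresponds to 60% growth inhibition; 0 means no net growth; -100 means all cells died. Active threshold: below 10.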 Values without a mark were called inactive. Active and inactive are the calls of the source.

Among the test systems are RPMI-8226 leukemia; OVCAR-8 ovarian; OVCAR-5 ovarian; OVCAR-4 ovarian; SK-OV-3 ovarian; IGROV1 ovarian; OVCAR-3 ovarian; HS 578T breast; NCI/ADR-RES ovarian; T-47D breast; BT-549 breast; MDA-MB-435 melanoma; SW-620 colon; MCF7 breast; HCT-116 colon; HCC-2998 colon; KM12 colon.
Common to all, as to test: NCI-60 one-dose screen, 48 h (100 = growth as untreated, 0 = no growth, -100 = all killed)
Conditions in all cases: 10 µM unless noted

`CC1CCc2c(sc(NC(=O)CSc3nnc4ccccn34)c2C(N)=O)C1` (stereo not drawn): the growth was 119% in the test with RPMI-8226 leukemia; 109% in the test with OVCAR-8 ovarian; 99.7% with OVCAR-5 ovarian; 114% in the test with OVCAR-4 ovarian; 131% with SK-OV-3 ovarian; 33.8% with IGROV1 ovarian. For the same compound, the growth is 104% with OVCAR-3 ovarian; 114% in the test with HS 578T breast; 118% in the test on NCI/ADR-RES ovarian; 105% in the test with T-47D breast; 142% in the test on BT-549 breast; 99% in the test with MDA-MB-435 melanoma. Besides, the growth with SW-620 colon was 109%; with MCF7 breast it was 96%; in the test with HCT-116 colon, 104%; with HCC-2998 colon, 105%; in the test with KM12 colon it was 108%.

Regarding `COc1c(NC[C@H]2OC(O)[C@H](O)[C@@H](O)[C@@H]2O)c(=O)c1=O` (stereo partly drawn), the growth in the test with RPMI-8226 leukemia was 101%; in the test with OVCAR-8 ovarian it was 101%; with OVCAR-5 ovarian it was 103%; with OVCAR-4 ovarian, 84.4%; in the test with SK-OV-3 ovarian it was 106%; in the test with IGROV1 ovarian it was 120%. The growth with OVCAR-3 ovarian was 113%; in the test with HS 578T breast it was 101%; with NCI/ADR-RES ovarian, 101%; with T-47D breast, 95.3%; in the test on BT-549 breast, 112%; in the test on MDA-MB-435 melanoma, 98%. Also, the growth in the test on SW-620 colon was 101%; in the test with MCF7 breast, 103%; in the test with HCT-116 colon, 100%; in the test on HCC-2998 colon, 97.9%; with KM12 colon, 111%.

Turning to `O=C(Cc1n[nH]c(=O)c2ccccc12)OCc1c(Cl)cccc1Cl`, the growth in the test with RPMI-8226 leukemia is 63.7%; in the test with OVCAR-8 ovarian it was 102%; in the test on OVCAR-5 ovarian it was 95.7%; in the test with OVCAR-4 ovarian, 105%; with SK-OV-3 ovarian, 113%; in the test on IGROV1 ovarian, 29.4%. The growth in the test on OVCAR-3 ovarian was 84.5%; with HS 578T breast, 103%; in the test on NCI/ADR-RES ovarian, 82.4%; in the test on T-47D breast, 100%; in the test with BT-549 breast it was 138%; in the test on MDA-MB-435 melanoma, 84.7%. Moreover, the growth was 86.9% in the test with SW-620 colon; 69.9% in the test on MCF7 breast; 49.9% in the test on HCT-116 colon; 70.8% with HCC-2998 colon; 66.1% in the test on KM12 colon.

As to `Cc1ccc(-c2csc3nc(C)c(CCCl)c(=O)n23)cc1`, the growth was 83.8% in the test with RPMI-8226 leukemia; 103% in the test with OVCAR-8 ovarian; 107% in the test on OVCAR-5 ovarian; 82.1% in the test with OVCAR-4 ovarian; 105% in the test on SK-OV-3 ovarian; 78.8% with IGROV1 ovarian. Besides, the growth in the test with OVCAR-3 ovarian is 99.4%; with HS 578T breast it was 83%; in the test with NCI/ADR-RES ovarian it was 105%; with T-47D breast it was 76.7%; in the test on BT-549 breast, 119%; in the test with MDA-MB-435 melanoma, 97.3%. Further, the growth with SW-620 colon was 99.2%; in the test on MCF7 breast, 78.3%; in the test on HCT-116 colon, 89.4%; in the test with HCC-2998 colon, 109%; in the test on KM12 colon, 103%.

Consider `CC/C=C\C/C=C\C[C@H]1C/C=C2/C(=O)C=C[C@H]2C/C=C\CCC(=O)O1`, for which the growth in the test with RPMI-8226 leukemia was 4.52% (active); with OVCAR-8 ovarian, 0.0569% (active); in the test with OVCAR-5 ovarian, 25.4%; in the test with OVCAR-4 ovarian, 42.6%; with SK-OV-3 ovarian, 31.3%; with IGROV1 ovarian, 3.81% (active). For the same compound, the growth is -12.1% (active) in the test with OVCAR-3 ovarian; 40.2% in the test with HS 578T breast; 17.9% with NCI/ADR-RES ovarian; 12.9% with T-47D breast; -7.41% (active) in the test on BT-549 breast; 3.37% (active) in the test with MDA-MB-435 melanoma. Further, the growth in the test on SW-620 colon is -4.82% (active); with MCF7 breast, 20%; with HCT-116 colon, -63.4% (active); in the test with HCC-2998 colon, -59.2% (active); in the test with KM12 colon, -34.5% (active).

As to `COc1ccc(/C(=N/O)c2cc(OC)c(OC)c(OC)c2)c(OC)c1N`, the growth with RPMI-8226 leukemia was 32%; in the test with OVCAR-8 ovarian, 40.7%; with OVCAR-5 ovarian, 71.9%; with OVCAR-4 ovarian, 50%; with SK-OV-3 ovarian, 35.7%; in the test with IGROV1 ovarian, 55%. The growth is 1.89% (active) in the test on OVCAR-3 ovarian; 8.77% (active) in the test on HS 578T breast; 31% in the test on NCI/ADR-RES ovarian; 27.2% in the test on T-47D breast; 36.2% in the test on BT-549 breast; -42.3% (active) with MDA-MB-435 melanoma. Also, the growth in the test on SW-620 colon was 17.4%; in the test on MCF7 breast, 21%; with HCT-116 colon, 20.6%; with HCC-2998 colon, 73.4%; in the test on KM12 colon, 23.8%.

As for `CCO/C=N/NC(=O)c1ccncc1`, the growth was 108% with RPMI-8226 leukemia; 108% in the test with OVCAR-8 ovarian; 103% with OVCAR-5 ovarian; 109% in the test on OVCAR-4 ovarian; 109% with SK-OV-3 ovarian; 108% in the test on IGROV1 ovarian. The growth in the test with OVCAR-3 ovarian is 106%; in the test with HS 578T breast, 105%; in the test with NCI/ADR-RES ovarian, 111%; with T-47D breast it was 106%; in the test with BT-549 breast it was 114%; in the test on MDA-MB-435 melanoma it was 110%. For the same compound, the growth with SW-620 colon was 104%; with MCF7 breast it was 101%; in the test on HCT-116 colon, 105%; with HCC-2998 colon it was 113%; in the test on KM12 colon, 106%.

Regarding `CCCCNC(=O)NS(=O)(=O)c1ccc(N2N=C(c3ccc(C)cc3C)CC2c2ccc(OC)cc2)cc1` (stereo not drawn), the growth in the test on RPMI-8226 leukemia was 40.3%; in the test with OVCAR-8 ovarian, 62.9%; with OVCAR-5 ovarian, 89.6%; in the test with OVCAR-4 ovarian, 68.4%; with SK-OV-3 ovarian it was 101%; with IGROV1 ovarian, 98.9%. For the same compound, the growth was 75.2% with OVCAR-3 ovarian; 87.3% in the test on HS 578T breast; 45% in the test on NCI/ADR-RES ovarian; 75% in the test on T-47D breast; 49.9% in the test on BT-549 breast; 9.96% (active) in the test on MDA-MB-435 melanoma. Further, the growth with SW-620 colon is 75.9%; in the test with MCF7 breast, 48.7%; in the test with HCT-116 colon it was 51.6%; in the test on HCC-2998 colon it was 58.6%; with KM12 colon, 48%.

For the compound `COc1cc(OC)c(C(=O)/C=C/c2ccc(C#N)cc2)c(OC)c1`, the growth in the test on RPMI-8226 leukemia was 4.28% (active); with OVCAR-8 ovarian, 11.7%; in the test on OVCAR-5 ovarian, 41.8%; in the test on OVCAR-4 ovarian, 32.8%; in the test on SK-OV-3 ovarian, 17.2%; in the test with IGROV1 ovarian, 14%. The growth with OVCAR-3 ovarian is 8.04% (active); with HS 578T breast it was 32%; in the test with NCI/ADR-RES ovarian it was 24.1%; with T-47D breast, 18.5%; in the test on BT-549 breast, -7.5% (active); in the test on MDA-MB-435 melanoma, 5.64% (active). The growth in the test on SW-620 colon is 9.15% (active); in the test on MCF7 breast it was 13.8%; with HCT-116 colon it was 10.2%; in the test with HCC-2998 colon, 36.8%; in the test on KM12 colon it was 7.74% (active).

The values above are taken from PubChem BioAssay (NCI).
